Only some compounds are listed: those with a hit (about 8.2% of all), similar ones and a draw of the others.
MCF10A rerep = inducers of DNA re-replication in MCF 10A breast cells; 350,000 tested, 2.9% active; Potency, µM (top dose mostly 46.1 µM), hits mostly activators; MCF 10A DNA re-replication, Hoechst nuclear intensity, 48 h; AID 624296; further: nearly all actives have a fitted effect of over 50% in size
ELG1 DNA repair = blocks ELG1-dependent DNA repair in HEK293T cells; 330,000 tested, 2.3% active; AID 504467; Potency, µM (doses to about 46.1 µM), usual class: inhibitors; HEK293T ELG1-luciferase reporter, luminescence, 16 h; DNA damage induced by 5-fluorouridine; further: nearly all actives have a fitted effect of over 55% in size
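Quantitative HTS, concentration-response format. 2,000 cells/well co-treated with 5-fluorouridine and compound, 16 hr in 5% CO2 at 37 °C; ONE-Glo luminescence read after 30 min.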
SW480 rereplic = DNA re-replication induction in SW480 cells; SW480 DNA re-replication, Hoechst DNA content imaging, 48 h; Potency, µM (highest dose often 46.1 µM), hits mostly activators; 340,000 tested, 1.8% active; further: nearly all actives have a fitted effect of over 55% in size
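Quantitative HTS format with DMSO vehicle controls; 48 hr drug incubation at 37 C, then 40 min Hoechst staining and scanning imager measurement at 405 nm excitation.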
KB-V1 MDR tox = KB-V1 MDR subline cytotoxicity | AID 1347076 | KB-V1 MDR cells viability, CellTiter-Glo, 72 h | 400,000 tested, 3.4% active | Potency, µM (series often up to 46.1 µM), actives largely listed as cytotoxic; further: nearly all actives have a fitted effect of over 60% in size
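Readout: CellTiter-Glo luminescence, 10 min after addition. Cells: KB-V1 MDR subline, 72 h at 37 degrees C with compound. Analysis: corrected, normalized data fitted to concentration-effect curves.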
KB-3-1 cytotox = kills parental KB-3-1 adenocarcinoma cells; KB-3-1 viability, CellTiter-Glo ATP luminescence, 72 h; Potency, µM (highest dose often 46.1 µM), usual class: cytotoxic; 400,000 tested, 1.4% active; further: nearly all actives have a fitted effect of over 60% in size
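Cells are dispensed, compounds pinned in, plates held at 37 °C for 72 h, then CellTiter-Glo is added and luminescence read after 10 minutes. Cell line: parental KB-3-1 in phenol-red-free DMEM, 10% FBS.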
ELG1 FLuc counter = luciferase inhibition in cell-free luciferin readout for ELG1 hits | Potency, µM (series often up to 46.1 µM), actives largely listed as inhibitors | cell-free firefly luciferase luminescence counter-screen, ViewLux | 350 tested, 3% active | shares compounds with ELG1 DNA repair
ELG1 Luc conf = confirmation of human ELG1-dependent DNA repair inhibitors; shares compounds with ELG1 DNA repair; 670 tested, 68% active; HEK293T ELG1-luciferase levels, luminescence; cells co-treated with 5-fluorouridine; Potency, µM (series often up to 46.1 µM), hits mostly inhibitors; further: nearly all actives have a fitted effect of over 55% in size
Target sequence (Q96QE3 whole entry, looked up): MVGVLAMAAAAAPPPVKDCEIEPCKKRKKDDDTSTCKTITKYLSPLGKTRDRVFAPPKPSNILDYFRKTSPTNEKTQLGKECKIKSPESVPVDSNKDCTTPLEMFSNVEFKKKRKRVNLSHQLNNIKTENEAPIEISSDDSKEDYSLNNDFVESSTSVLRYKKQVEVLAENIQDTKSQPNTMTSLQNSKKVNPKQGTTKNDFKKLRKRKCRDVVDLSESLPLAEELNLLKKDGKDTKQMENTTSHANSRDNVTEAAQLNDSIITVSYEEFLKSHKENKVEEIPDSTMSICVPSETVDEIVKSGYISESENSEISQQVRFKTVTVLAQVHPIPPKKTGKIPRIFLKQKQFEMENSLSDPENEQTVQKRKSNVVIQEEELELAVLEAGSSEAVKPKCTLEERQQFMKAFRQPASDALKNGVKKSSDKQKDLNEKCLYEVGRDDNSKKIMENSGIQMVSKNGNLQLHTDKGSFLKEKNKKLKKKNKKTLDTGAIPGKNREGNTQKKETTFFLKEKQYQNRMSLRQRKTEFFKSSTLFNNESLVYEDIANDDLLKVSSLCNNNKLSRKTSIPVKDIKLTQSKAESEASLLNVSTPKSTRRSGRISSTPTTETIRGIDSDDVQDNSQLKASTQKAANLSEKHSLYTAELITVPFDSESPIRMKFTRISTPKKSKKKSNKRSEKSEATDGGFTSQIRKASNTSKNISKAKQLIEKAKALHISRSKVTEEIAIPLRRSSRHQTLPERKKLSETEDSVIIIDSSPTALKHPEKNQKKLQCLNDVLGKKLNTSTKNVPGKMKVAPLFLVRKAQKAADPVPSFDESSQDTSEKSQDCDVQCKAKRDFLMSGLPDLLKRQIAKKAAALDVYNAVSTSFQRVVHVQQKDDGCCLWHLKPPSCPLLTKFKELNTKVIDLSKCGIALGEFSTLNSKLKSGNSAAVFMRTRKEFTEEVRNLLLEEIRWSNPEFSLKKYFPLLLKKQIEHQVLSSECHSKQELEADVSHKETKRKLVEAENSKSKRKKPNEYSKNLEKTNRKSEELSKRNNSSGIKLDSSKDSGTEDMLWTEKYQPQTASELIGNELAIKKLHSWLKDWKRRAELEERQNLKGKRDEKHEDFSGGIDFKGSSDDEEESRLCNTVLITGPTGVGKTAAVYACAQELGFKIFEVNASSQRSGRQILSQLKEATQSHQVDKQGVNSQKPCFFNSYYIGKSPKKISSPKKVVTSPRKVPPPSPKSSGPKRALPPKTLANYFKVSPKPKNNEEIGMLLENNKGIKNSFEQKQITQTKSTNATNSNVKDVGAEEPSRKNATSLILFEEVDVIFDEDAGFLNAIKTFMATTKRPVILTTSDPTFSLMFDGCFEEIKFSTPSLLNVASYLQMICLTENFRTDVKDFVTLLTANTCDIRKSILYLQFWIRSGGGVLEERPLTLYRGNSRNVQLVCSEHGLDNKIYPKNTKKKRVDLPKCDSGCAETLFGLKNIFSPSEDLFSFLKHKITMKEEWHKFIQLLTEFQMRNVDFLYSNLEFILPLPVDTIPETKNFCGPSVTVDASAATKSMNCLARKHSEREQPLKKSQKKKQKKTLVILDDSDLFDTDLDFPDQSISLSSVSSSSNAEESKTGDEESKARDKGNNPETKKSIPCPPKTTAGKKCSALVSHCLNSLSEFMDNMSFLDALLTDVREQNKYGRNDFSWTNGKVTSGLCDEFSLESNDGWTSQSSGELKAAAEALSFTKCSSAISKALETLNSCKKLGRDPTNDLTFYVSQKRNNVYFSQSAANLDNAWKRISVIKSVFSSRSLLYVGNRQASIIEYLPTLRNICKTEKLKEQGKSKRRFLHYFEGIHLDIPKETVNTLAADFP
ELG1-Luc MMS = MMS-stimulated human ELG1 repair inhibition, confirmed. shares compounds with ELG1 DNA repair. HEK293T luciferase-tagged ELG1 level, MMS stimulated. Potency, µM (series often up to 46.1 µM), hits mostly inhibitors. 670 tested, 53% active. AID 624249; further: nearly all actives have a fitted effect of over 60% in size
ELG1 5-FU = confirmation of ELG1 repair inhibitors: viability with 5FU; shares compounds with ELG1 DNA repair; cell viability with 5-FU, ELG1-dependent repair; Potency, µM (top dose mostly 46.1 µM), most hits filed as cytotoxic; 670 tested, under 10 active; AID 624250;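 further: ELG1-luc HEK293T cells cotreated with 5-fluorouridine at 10 µM final; viability measured 16 h after compound addition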
ELG1 MMS cell = confirmation of ELG1 repair inhibitors: viability with MMS; shares compounds with ELG1 DNA repair; Cell viability with MMS, ELG1-dependent DNA repair; Potency, µM (top dose mostly 46.1 µM), usual class: cytotoxic; 670 tested, 33% active; AID 624251;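 further: ELG1-luc HEK293T cells co-treated with 10 µM MMS; viability read 16 h after compound addition; nearly all actives have a fitted effect of over 60% in size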
ELG1 unstim viab = counter-screen for ELG1 repair inhibitors: unstimulated cell viability; shares compounds with ELG1 DNA repair; 900 tested, 8% active; cell viability counter-screen, unstimulated, luminescence; Potency, µM (titrated, usually from 45.9 µM), most hits filed as cytotoxic;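 further: compound exposure lasted 16 hours before reading; nearly all actives have a fitted effect of over 55% in size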
FLuc enzyme = firefly luciferase inhibition counter-screen; shares compounds with ELG1 DNA repair; purified firefly luciferase, luminescence counter-screen; Potency, µM (titrated, usually from 57.5 µM), actives largely listed as inhibitors; 350 tested, 10% active; AID 624253
Hits are given with their value; - = inactive; ? = inconclusive; . = no result shown. The call rests on the fitted dose curve; in most records, active means well fitted curve in the direction sought with a large enough effect; inconclusive means small, poorly fitted or top-dose-only effect, or another doubt; inactive means no such curve, though single readings can be large; an effect the other way counts as inactive or inconclusive.

SMILES	MCF10A rerep	ELG1 DNA repair	SW480 rereplic	KB-V1 MDR tox	KB-3-1 cytotox	ELG1 FLuc counter	ELG1 Luc conf	ELG1-Luc MMS	ELG1 5-FU	ELG1 MMS cell	ELG1 unstim viab	FLuc enzyme
CCCNc1nc2c(c(=O)n(C)c(=O)n2C)n1Cc1cccc(C)c1	-	1.3µM	-	9.2µM	?	.	?	6.28µM	-	7.91µM	-	.
S=C(NCCSCc1ccc(Cl)cc1)Nc1ccccc1	-	-	-	?	-	.	.	.	.	.	.	.
O=C1CCC/C1=c1\s/c(=C\c2cccnc2)c(=O)n1-c1ccccc1	-	13µM	-	-	-	-	8.9µM	?	-	-	-	-
CCCNC(=O)C(=O)Nc1ccc2c(c1)N(S(=O)(=O)c1cccs1)CCC2	15µM	3.3µM	18µM	?	?	.	16µM	5.6µM	?	?	-	.
COc1cc(C(=O)OCCc2cc3ccccc3c(=O)o2)cc(OC)c1OC	14.6µM	?	8.2µM	?	4.61µM	.	4.45µM	?	?	?	?	.
CCCCCCOc1ccc(/C(C)=N/NC2=NCCN2)cc1[N+](=O)[O-]	?	-	-	-	-	.	.	.	.	.	.	.
CC1(C)COC(c2cc([N+](=O)[O-])ccc2Cl)=N1	-	-	-	-	-	.	.	.	.	.	.	.
CCS(=O)(=O)NCCc1cc2cc(C)c(C)cc2[nH]c1=O	-	-	-	-	-	.	.	.	.	.	.	.
CCN(c1ccc(OC)cc1)S(=O)(=O)c1ccc2c(c1)CCN2C(=O)CCC(=O)O	-	-	?	-	-	.	.	.	.	.	.	.
C=CCN(c1ccccc1)S(=O)(=O)c1cccc(C(=O)Nc2cc(C)ccn2)c1	-	?	?	?	?	.	.	.	.	.	.	.
COc1ccccc1N1CCN(CC(=O)Nc2ccccc2C(=O)NC(C)c2ccccc2)CC1 (centres undefined)	?	2.91µM	-	.	.	.	7.91µM	-	?	-	?	.
C=CC[C@@H](CC(=O)N[C@H](CO)Cc1ccccc1)C(=O)NC[C@H](OC(=O)[C@@H](CC=C)Cc1ccc(F)cc1)c1ccccc1	-	4.6µM	-	?	-	.	?	10µM	?	-	-	.
CCN(CC)S(=O)(=O)c1ccc(NC(=O)c2ccc(N(C)S(C)(=O)=O)cc2)cc1	-	3.7µM	-	-	?	.	?	0.79µM	-	1.1µM	?	.
COc1ccccc1NC(=S)N1CCN(C/C=C/c2ccccc2)CC1	-	?	-	?	-	.	.	.	.	.	.	.
Cc1cc(C(=O)NNc2ccc(F)cc2F)no1	?	4.1µM	-	-	-	.	-	-	-	-	-	.
COC1=C2C[C@@H](C)C[C@H](OC)[C@H](O)[C@@H](C)/C=C(\C)[C@H](OC(N)=O)[C@@H](OC)/C=C\C=C(/C)C(=O)NC(=CC1=O)C2=O	.	.	.	.	.	.	1.41µM	1.99µM	?	14.1µM	?	.
COc1cc2cc(C)c(SCC(=O)N3CCOCC3)nc2cc1OC	-	-	-	-	-	-	.	.	.	.	-	-
O=C(CSCC(=O)N1CCCCC1)Nc1nc(-c2cccs2)cs1	-	?	-	-	-	.	.	.	.	.	.	.

Compound activity (PubChem)
